The list is not random: actives were taken first. Their share in the collection is about 19%.
TGFb inhibitor – TGF-b pathway inhibition; HepG2 CAGA-GFP TGF-b/SMAD3 reporter, GFP fluorescence, 18 h; TGF-beta stimulated, 500 pg/mL final; Potency, µM (doses to about 46.1 µM), for inactives: top-dose activity, negative = inhibition, actives largely listed as inhibitors; 410,000 tested, 1.2% active; AID 588855; note: potency is the fitted concentration of half-maximal effect; % is set by controls: 0 for no effect and ±100 for the full control effect; nearly all actives have a fitted effect of over 65% in size
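GFP signal (ex488/em500-530) from TGF-beta-stimulated HEPG2 CAGA-GFP cells, 500 pg/mL final, 18 h at 37 degrees C in DMEM plus 1% FBS, normalized to unstimulated and DMSO-stimulated controls.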
HepG2 viability – HepG2 cytotoxicity, counter-screen for TGF-b inhibitors | HepG2 CAGA-GFP viability, ATP luminescence, 18 h | Potency, µM (titrated, usually from 46.1 µM), without a hit: at the highest dose activity change, negative = cytotoxicity, hits mostly cytotoxic | 410,000 tested, 0.76% active | AID 588856; note: potency is the fitted concentration of half-maximal effect
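CellTiter-Glo luminescence gave cytotoxicity after 18 hours at 37 degrees C. The cells were HepG2 CAGA-GFP in 1% FBS DMEM, stimulated with 500 pg/mL TGF-beta after compound addition. %Activity was normalised to no-cell wells (complete cell-killing) and DMSO (no toxicity), and curves were fitted and classified.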
IL-1B inflam inh – inflammasome signaling inhibition, IL-1 beta readout. AID 743279. THP-1 LPS/ATP IL-1B secretion, AlphaLISA, 16 h; hits give low values. 360,000 tested, 4.7% active. activity change, % at 57.5 µM; in the data active = activity change below about -50%; inconclusive = mostly about -30% to -49%; note: % is set by controls: 0 for no effect and ±100 for the full control effect
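THP-1 cells pretreated 1 hr with compounds (up to 57.5 uM final), then stimulated with LPS (250 ng/mL final) plus ATP (1.25 mM final); secreted IL-1B measured by AlphaLISA after 16 hr, decreased signal indicating inhibition.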
DT40 TDP1 no CPT – qHTS for Inhibitors of human tyrosyl-DNA phosphodiesterase 1 (TDP1): qHTS in cells in absence of CPT. Potency, µM (highest dose often 46.2 µM), for inactives: at the highest dose activity change, negative = growth inhibition, actives largely listed as inhibitors. DT40 Tdp1-/- hTDP1 cells, no CPT, ATP luminescence, 48 h. AID 686978, 2013. 420,000 tested, 15% active; note: potency is the fitted concentration of half-maximal effect; % is set by controls: 0 for no effect and ±100 for the full control effect; nearly all actives have a fitted effect of over 55% in size
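Seeded 400 DT40-hTDP1 cells/well (vehicle DMSO, no 20 nM CPT); pinned compounds; ≥48 hr at 37 °C; CellTiter-Glo luminescence as viability measure.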
TDP1 cell CPT – DT40-hTDP1 cell growth loss with CPT | 420,000 tested, 12% active | chicken DT40 Tdp1-/-;hTDP1 cells + 20 nM CPT, ATP luminescence, 48 h | Potency, µM (doses to about 46.2 µM), for inactives: at the top dose activity change, negative = growth inhibition, actives largely listed as inhibitors; note: potency is the fitted concentration of half-maximal effect; % is set by controls: 0 for no effect and ±100 for the full control effect; nearly all actives have a fitted effect of over 55% in size
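Chicken DT40 Tdp1-/- cells stably complemented with human TDP1 were seeded at 400 cells/well in medium containing 20 nM camptothecin, exposed to pin-transferred compounds, and grown at 37 °C for at least 48 hr. Viability was read as ATP luminescence.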
TDP1 inh – TDP1 (human) enzyme inhibition; recombinant TDP1, AlphaScreen DNA substrate cleavage; Potency, µM (top dose mostly 130 µM), inactives show top-dose activity change, negative = inhibition, most hits filed as inhibitors; 350,000 tested, 0.28% active; AID 485290; note: potency is the fitted concentration of half-maximal effect; % is set by controls: 0 for no effect and ±100 for the full control effect; nearly all actives have a fitted effect of over 40% in size
Target sequence (Q9NUW8 whole entry, looked up): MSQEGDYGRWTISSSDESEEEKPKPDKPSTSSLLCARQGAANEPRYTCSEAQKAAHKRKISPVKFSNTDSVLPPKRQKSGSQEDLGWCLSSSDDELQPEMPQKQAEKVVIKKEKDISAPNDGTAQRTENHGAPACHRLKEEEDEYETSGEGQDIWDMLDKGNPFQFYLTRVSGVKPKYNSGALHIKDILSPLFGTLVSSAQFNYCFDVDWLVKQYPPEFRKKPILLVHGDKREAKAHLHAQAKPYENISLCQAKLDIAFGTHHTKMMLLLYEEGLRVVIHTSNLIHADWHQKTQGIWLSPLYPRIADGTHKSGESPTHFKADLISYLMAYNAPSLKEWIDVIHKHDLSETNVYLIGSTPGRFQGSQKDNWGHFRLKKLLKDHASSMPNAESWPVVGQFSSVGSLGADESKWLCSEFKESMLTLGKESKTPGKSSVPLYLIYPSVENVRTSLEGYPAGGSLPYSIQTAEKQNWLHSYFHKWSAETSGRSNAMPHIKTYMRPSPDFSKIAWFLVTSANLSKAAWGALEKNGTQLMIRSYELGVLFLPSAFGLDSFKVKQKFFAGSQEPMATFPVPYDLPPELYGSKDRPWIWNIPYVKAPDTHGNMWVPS
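E. coli-derived human Tdp1, 1 nM final. Cpd preinc 15 min RT; substrate 15 nM final, 5 min RT; AS bead mix 10 ug/ml final, 10 min RT. Signal loss = tyrosine-FITC cleavage. No-enzyme wells = max signal.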
An asterisk follows results filed as active; u = inconclusive; x = no result given; [ ] = remark or other dose. Unless noted, calls come from the whole dose curve; as a rule, active = well fitted curve in the direction sought with a large enough effect; inconclusive = small, poorly fitted or top-dose-only effect, or another doubt; inactive = no such curve, though single readings can be large; an effect the other way counts as inactive or inconclusive.

SMILES | TGFb inhibitor | HepG2 viability | IL-1B inflam inh | DT40 TDP1 no CPT | TDP1 cell CPT | TDP1 inh
O=C(CSc1ncccn1)N/N=C/c1cccc([N+](=O)[O-])c1 | 5% | 9% | 24 | -29% | 20% | 2%
CN(C)Cc1ccccc1-c1ccc2ncnc(N(C)C)c2c1 | x | x | x | -16% | u | x
Cc1[nH]c2ccccc2c1C(=O)C(=O)N1CCN(c2ccccc2)CC1 | 6% | -27% | 15 | -20% | -23% | 5%
CC(=O)N1CCSc2ccc(S(=O)(=O)Nc3cccc(C)c3)cc21 | -22% | -23% | 14 | 13µM* | 18µM* | 1%
COCCn1c(=O)[nH]c2cc(C(=O)N3CCN(c4ccc(OC)cc4)CC3)ccc2c1=O | 1% | -11% | 27 | u | -31% | -12%[0.0935 µM]
Cc1cccc(CNc2ccnc(-c3ccccc3CN(C)C)n2)c1 | x | x | x | 7.3µM* | 13µM* | 5%[56.1 µM]
S=C(NCc1ccccc1)C(=S)NCc1ccccc1 | -5% | -11% | -14 | 1% | 5% | x
Nc1ncnc2c1ccn2[C@H]1CN(Cc2ccc3c(c2)OCO3)C[C@@H](CO)O1 | -14% | 1% | u | 13µM* | u | x
COCCNC(=O)c1c(NC(=O)Cc2coc3cc(C)ccc23)sc2c1CCCC2 | -2% | -1% | x | u | 23µM* | 1%
COc1ccccc1Cn1c(C)c(C(=O)NCc2cccc(C)c2)sc1=O | -15% | -24% | u | -14% | u | x
CC(=O)N(/N=C/c1ccc(C)cc1)c1nc(CCl)cs1 | -29% | -17% | -19 | u | 15µM* | 5%
CCOC(=O)[C@]12CCCC=C1N(Cc1ccccc1)C(=O)[C@H](CC(=O)N1CCCC1)C2 | x | x | 5 | u | -17% | x
O=C(Nc1cccc(-c2csc(Nc3ccc(Cl)cc3)n2)c1)c1cccc(C(F)(F)F)c1 | u | 0% | u | 21µM* | u | 5%
COc1ccc(CNC(=O)c2sc(=O)n(Cc3ccc(-c4ccccc4)cc3)c2C)cc1OC | -29% | 1% | -13 | 12µM* | 12µM* | x
O=C(COc1c(Br)cc(Br)c2cccnc12)N1CCCCC1 | -19% | -14% | -6 | u | -23% | -5%
Cc1cc(S(=O)(=O)Nc2ccc(C(=O)N3CCN(C(=O)c4ccco4)CC3)cc2)ccc1F | -2% | -13% | 6 | u | u | 7%
O=C(NCCCc1nc2ccccc2n1CCCCOc1ccccc1)C1CCCCC1 | u | -8% | x | 13µM* | u | 0%
CCOC(=O)[C@]12CCCC=C1N(Cc1ccccc1)C(=O)[C@H](CC(=O)N1CCC(c3ccccc3)CC1)C2 | x | x | -5 | u | 16µM* | x
COc1ccc(C2NC(=O)CCC2[N+](=O)[O-])cc1 (centres undefined) | 3% | -3% | 12 | 1% | 19% | x
Cc1ccc(C(=O)N2CCN(c3ccc([N+](=O)[O-])cc3-n3cccc3)CC2)cc1 | -6% | -1% | u | 18µM* | u | 8%
Cc1cc(C)c(S(=O)(=O)N2CCCc3ccccc32)c(C)c1 | -13% | -30% | 29 | u | u | -13%
Cc1ccc2c(c1)COc1c3ccc(C(=O)NC(C)C)cc3nn1-2 | -21% | -23% | -2 | 10µM* | u | 6%
COCCNc1nnnc2c1sc1nc(N3CCOCC3)c3c(c12)CCCC3 | x | x | x | x | x | -2%
COc1ccc(NC(=O)c2cc3c(s2)-c2c(C)cccc2OC3)c(OC)c1 | -2% | -14% | x | 23µM* | u | -3%
CS(=O)(=O)c1ccc(-c2nc(-c3ccc(F)cc3)c(-c3ccncc3)[nH]2)cc1 | x | x | x | 27µM* | u | 13%
SMILES | TGFb inhibitor | HepG2 viability | IL-1B inflam inh | DT40 TDP1 no CPT | TDP1 cell CPT | TDP1 inh
C=C1C=C(C)n2ncc(C(=O)NCCCCCC)c2N1 | -1% | -2% | x | u | -2% | x
O=C(Nc1ccc(Br)cn1)c1cccc2c1-c1ccccc1C2=O | -14% | -38% | 43 | 3.3µM* | 4.1µM* | 4%
COc1ccc(CCNC(=O)NCc2noc3ccc(C)cc23)c(OC)c1 | -17% | -13% | x | u | -9% | 0%
COc1ccc(/C=N/NC(=O)c2cccc([N+](=O)[O-])c2)cc1OC | -11% | -15% | -8 | 9% | -10% | 3%
CC(CNC(=O)C1CCN(C(=O)c2cc3sccc3n2C)CC1)c1ccccc1 (centres undefined) | -22% | -31% | x | u | u | -3%
CN(C)c1ccc(N=Nc2ccccc2Br)cc1 | -25% | -37% | 18 | 0% | -14% | x
COc1cccc(OC)c1OCCCCN1CCCC1 | 2% | -3% | 11 | -18% | -15% | -4%
CSc1ccc(S(=O)(=O)N2c3ccccc3CC2C)cc1 (centres undefined) | u | -15% | 28 | 21µM* | u | x
COC(=O)c1ccc(-c2csc(NC(=O)c3ccc(S(=O)(=O)N4CCc5ccccc5C4)cc3)n2)cc1 | -1% | -4% | -1 | 5.8µM* | 7.3µM* | -2%
COc1cc(/C=N\Nc2nc3ccccc3[nH]2)cc(OC)c1OC | u | -38% | 0 | 12µM* | 21µM* | -8%
Cc1ccc(CS(=O)(=O)c2ccccc2-c2nnc(-c3ccc(Cl)cc3)o2)cc1 | 14% | -25% | 21 | 18µM* | u | 4%
CCOc1ccccc1NC(=O)C1CCCN(S(=O)(=O)c2ccc(OC)c(C)c2)C1 (centres undefined) | u | -11% | -2 | 16µM* | u | 0%
CCN(CC)CCNC(=O)c1cnn(-c2ncc3c(n2)-c2ccc(OC)cc2CC3)c1C | x | x | x | -17% | 18%[9.04 µM] | x
Nc1ccc2nc(-c3ccccc3)[nH]c2c1 | 1% | -51% | -2 | u | u | 8%
O=C(CN1C(=O)COc2ccc(S(=O)(=O)N3CCCC3)cc21)N1CCN(c2ccccc2F)CC1 | 3% | 3% | x | x | x | 4%
Nc1nnnn1/N=C/c1ccc(N2CCCCC2)c([N+](=O)[O-])c1 | 5% | 0% | -7 | 13µM* | 21µM* | 0%
